# PMC7862700, “An all-to-all approach to the identification of sequence-specific readers for epigenetic DNA modifications on cytosine”
# Key:
# Experiment in all cases: DAPPL (digital affinity profiling via proximity ligation, sequencing); 10 mM Tris-HCl pH 7.5, 50 mM NaCl, 1 mM DTT, 4% glycerol, room temperature, 30 min; GST-TFs on glutathione beads, 16-mer random dsDNA library, 0.1% formaldehyde crosslink after washing; high values mean tight binding
# Conditions in all cases: protein: recombinant; tags: N-terminal GST; dsDNA, one strand shown
# ELK1 = molecular target: T1, ELK1 (Homo sapiens, UniProt P19419 1-428)
# T1 sequence: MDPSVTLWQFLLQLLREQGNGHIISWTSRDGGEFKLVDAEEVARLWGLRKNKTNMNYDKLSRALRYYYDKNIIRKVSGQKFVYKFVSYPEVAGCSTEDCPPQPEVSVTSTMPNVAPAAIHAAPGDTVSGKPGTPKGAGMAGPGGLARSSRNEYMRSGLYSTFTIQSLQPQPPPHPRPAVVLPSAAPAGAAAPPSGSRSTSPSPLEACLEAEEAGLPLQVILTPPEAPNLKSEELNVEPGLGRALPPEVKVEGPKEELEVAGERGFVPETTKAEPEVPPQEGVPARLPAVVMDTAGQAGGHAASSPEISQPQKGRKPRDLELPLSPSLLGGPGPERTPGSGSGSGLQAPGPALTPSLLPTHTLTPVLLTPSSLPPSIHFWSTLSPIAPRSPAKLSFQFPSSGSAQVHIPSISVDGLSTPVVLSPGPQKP
# In short: (§1)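 Binding signal is each hexamer's read frequency for a factor divided by its frequency in the tag-only sample. The factors were GST-fused human transcription factors from yeast, captured on glutathione beads, DNA-barcoded and pooled with that sample. Pools were incubated with 200 nmole of a random double-stranded 16-mer DNA library in Tris/NaCl/DTT/glycerol buffer at room temperature for 30 min, then washed, crosslinked with 0.1% formaldehyde, proximity-ligated with BsaI/T4 ligase (1 h, 37 °C), PCR-amplified and sequenced on an Illumina NextSeq500.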
# GABPA = molecular target: T2, GABPA (Homo sapiens, UniProt Q06546 1-454)
# T2 sequence: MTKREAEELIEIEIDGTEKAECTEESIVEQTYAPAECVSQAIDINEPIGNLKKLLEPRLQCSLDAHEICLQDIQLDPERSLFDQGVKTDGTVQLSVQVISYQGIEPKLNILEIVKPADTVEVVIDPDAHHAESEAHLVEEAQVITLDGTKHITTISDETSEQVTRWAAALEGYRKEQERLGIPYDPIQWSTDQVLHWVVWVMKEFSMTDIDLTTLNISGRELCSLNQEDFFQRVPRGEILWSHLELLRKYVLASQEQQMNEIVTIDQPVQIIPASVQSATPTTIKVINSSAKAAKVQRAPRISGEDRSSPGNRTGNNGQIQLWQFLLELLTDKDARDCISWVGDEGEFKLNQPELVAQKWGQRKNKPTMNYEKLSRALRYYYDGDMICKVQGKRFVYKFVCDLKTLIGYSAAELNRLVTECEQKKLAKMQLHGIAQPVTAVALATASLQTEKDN
# In short: as §1
# ERG = molecular target: T3, ERG (Homo sapiens, UniProt P11308 1-479)
# T3 sequence: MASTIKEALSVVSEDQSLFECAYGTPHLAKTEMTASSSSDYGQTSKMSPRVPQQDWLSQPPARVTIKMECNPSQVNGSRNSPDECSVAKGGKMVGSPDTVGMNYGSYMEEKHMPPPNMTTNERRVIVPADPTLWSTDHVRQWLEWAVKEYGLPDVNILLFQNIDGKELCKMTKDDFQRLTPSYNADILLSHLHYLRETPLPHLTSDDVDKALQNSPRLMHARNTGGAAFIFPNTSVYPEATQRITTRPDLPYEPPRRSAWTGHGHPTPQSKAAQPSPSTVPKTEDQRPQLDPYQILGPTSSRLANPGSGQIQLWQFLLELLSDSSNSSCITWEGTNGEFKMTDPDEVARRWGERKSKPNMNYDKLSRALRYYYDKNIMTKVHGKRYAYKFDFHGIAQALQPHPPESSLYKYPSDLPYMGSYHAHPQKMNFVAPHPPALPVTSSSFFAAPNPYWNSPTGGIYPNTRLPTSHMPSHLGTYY
# In short: as §1
# ELF1 = ELF1 (Homo sapiens, UniProt P32519 1-619)
# Sequence of ELF1 (P32519 whole entry): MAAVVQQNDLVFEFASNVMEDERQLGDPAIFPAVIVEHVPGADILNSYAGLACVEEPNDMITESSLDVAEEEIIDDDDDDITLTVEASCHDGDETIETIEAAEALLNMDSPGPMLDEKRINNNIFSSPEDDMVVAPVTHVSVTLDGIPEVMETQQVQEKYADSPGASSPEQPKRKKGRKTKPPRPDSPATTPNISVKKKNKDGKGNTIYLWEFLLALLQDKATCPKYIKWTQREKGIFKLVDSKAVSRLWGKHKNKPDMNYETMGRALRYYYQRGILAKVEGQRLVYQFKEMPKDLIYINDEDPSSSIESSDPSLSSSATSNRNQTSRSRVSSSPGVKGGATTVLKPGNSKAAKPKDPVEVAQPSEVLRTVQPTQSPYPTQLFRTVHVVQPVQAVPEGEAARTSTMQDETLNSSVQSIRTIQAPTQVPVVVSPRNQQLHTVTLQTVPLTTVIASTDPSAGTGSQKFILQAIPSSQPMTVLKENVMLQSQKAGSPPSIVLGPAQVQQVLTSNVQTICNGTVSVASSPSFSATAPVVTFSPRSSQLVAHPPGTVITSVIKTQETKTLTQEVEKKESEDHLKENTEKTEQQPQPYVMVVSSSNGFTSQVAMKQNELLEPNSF
# In short: as §1
# EHF = molecular target: T4, EHF (Homo sapiens, UniProt Q9NZC4 1-300)
# T4 sequence: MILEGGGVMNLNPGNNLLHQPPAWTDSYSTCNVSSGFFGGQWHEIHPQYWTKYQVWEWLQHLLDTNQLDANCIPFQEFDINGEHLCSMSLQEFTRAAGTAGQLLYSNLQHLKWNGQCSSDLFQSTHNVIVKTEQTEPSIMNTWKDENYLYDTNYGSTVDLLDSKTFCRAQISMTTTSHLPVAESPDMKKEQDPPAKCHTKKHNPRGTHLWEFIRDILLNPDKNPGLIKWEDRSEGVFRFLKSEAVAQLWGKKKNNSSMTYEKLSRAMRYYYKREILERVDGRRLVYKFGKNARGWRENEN
# In short: as §1
# SPIB = SPIB (Homo sapiens, UniProt Q01892 1-262)
# Sequence of SPIB (Q01892 whole entry): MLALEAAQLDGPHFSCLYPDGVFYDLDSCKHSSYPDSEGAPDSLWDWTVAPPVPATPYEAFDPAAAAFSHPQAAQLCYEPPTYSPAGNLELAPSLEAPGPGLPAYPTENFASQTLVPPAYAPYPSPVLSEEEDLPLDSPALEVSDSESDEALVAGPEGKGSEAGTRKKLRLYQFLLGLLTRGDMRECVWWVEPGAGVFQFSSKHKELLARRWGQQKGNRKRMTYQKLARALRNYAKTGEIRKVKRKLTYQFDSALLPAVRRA
# In short: as §1
# FEV = molecular target: T5, FEV (Homo sapiens, UniProt Q99581 1-238)
# T5 sequence: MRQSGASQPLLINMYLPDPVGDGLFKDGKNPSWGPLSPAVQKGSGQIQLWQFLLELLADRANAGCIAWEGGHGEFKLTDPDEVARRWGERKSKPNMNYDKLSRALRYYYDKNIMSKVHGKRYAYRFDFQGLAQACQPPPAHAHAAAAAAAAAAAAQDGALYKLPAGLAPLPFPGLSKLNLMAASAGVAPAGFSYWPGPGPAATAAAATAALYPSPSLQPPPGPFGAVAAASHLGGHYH
# In short: as §1
# ETV5 = ETV5 (Homo sapiens, UniProt P41161 1-510)
# Sequence of ETV5 (P41161 whole entry): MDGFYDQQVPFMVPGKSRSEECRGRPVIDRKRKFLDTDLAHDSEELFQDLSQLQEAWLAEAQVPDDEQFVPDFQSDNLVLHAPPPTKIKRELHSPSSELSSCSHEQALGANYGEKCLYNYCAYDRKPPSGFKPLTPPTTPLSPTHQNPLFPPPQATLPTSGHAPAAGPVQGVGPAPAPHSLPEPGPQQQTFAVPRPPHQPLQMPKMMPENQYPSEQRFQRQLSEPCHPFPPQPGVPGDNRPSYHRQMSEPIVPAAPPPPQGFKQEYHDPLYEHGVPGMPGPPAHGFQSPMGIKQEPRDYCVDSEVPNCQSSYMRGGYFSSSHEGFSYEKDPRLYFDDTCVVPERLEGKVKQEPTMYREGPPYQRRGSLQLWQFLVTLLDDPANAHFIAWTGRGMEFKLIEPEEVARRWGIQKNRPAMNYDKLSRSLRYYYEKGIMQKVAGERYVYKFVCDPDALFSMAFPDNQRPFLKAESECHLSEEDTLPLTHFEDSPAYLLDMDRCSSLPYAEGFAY
# In short: as §1
# ELF4 = ELF4 (Homo sapiens, UniProt Q99607 1-663)
# Sequence of ELF4 (Q99607 whole entry): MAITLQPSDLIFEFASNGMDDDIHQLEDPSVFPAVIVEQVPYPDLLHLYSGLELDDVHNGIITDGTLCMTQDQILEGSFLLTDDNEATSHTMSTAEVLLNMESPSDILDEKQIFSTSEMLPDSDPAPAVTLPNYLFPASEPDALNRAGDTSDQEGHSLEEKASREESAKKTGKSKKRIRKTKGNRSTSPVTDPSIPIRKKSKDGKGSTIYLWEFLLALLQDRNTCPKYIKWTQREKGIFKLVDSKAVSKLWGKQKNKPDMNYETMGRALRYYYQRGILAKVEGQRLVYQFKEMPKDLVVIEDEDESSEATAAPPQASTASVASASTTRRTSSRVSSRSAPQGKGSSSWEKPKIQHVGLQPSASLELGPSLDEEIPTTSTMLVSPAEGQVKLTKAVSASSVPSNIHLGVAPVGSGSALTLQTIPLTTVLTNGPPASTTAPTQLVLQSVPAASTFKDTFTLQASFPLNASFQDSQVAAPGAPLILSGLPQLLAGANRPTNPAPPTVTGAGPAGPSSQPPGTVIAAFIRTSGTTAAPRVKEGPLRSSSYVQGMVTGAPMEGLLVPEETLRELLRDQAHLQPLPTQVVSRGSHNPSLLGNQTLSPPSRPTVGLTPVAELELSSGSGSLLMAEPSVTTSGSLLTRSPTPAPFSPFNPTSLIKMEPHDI
# In short: as §1
# ETV2 = molecular target: T6, ETV2 (Homo sapiens, UniProt O00321 1-342)
# T6 sequence: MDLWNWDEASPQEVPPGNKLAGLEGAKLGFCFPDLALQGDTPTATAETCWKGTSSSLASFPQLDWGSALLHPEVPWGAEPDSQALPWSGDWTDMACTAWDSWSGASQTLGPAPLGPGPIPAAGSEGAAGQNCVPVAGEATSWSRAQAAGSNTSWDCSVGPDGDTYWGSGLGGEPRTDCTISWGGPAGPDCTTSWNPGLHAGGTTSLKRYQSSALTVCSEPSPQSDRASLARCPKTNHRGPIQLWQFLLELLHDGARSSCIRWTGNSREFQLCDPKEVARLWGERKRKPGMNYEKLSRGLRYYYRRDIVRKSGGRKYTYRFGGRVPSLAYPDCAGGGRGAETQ
# In short: as §1
# ELF3 = molecular target: T7, ELF3 (Homo sapiens, UniProt P78545 1-371)
# T7 sequence: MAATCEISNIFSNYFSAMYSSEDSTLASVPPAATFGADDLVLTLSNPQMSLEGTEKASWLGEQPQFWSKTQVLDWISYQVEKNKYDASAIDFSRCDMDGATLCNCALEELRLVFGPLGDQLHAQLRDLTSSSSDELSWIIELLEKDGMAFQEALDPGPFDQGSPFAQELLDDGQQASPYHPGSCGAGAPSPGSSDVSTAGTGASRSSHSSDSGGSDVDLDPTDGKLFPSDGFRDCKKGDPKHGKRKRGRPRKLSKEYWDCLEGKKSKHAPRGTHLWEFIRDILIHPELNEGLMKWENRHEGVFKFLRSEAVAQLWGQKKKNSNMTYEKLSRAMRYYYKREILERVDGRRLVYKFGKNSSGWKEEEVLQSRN
# In short: as §1
# ETV1 = ETV1 (Homo sapiens, UniProt P50549 1-477)
# Sequence of ETV1 (P50549 whole entry): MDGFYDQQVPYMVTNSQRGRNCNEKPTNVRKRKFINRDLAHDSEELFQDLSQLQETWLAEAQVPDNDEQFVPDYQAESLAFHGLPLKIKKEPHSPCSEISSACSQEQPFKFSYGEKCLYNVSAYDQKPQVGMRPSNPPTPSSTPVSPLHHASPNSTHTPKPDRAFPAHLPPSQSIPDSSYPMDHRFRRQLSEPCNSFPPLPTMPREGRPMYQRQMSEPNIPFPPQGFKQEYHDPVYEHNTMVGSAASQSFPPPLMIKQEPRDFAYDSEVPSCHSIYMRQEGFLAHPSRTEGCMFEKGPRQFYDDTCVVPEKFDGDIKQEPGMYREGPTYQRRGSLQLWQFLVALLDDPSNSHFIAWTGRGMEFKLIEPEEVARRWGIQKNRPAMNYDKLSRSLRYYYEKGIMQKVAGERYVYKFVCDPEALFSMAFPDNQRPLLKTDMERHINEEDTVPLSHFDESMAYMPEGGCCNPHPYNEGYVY
# In short: as §1
# ERF = molecular target: T8, ERF (Homo sapiens, UniProt P50548 1-548)
# T8 sequence: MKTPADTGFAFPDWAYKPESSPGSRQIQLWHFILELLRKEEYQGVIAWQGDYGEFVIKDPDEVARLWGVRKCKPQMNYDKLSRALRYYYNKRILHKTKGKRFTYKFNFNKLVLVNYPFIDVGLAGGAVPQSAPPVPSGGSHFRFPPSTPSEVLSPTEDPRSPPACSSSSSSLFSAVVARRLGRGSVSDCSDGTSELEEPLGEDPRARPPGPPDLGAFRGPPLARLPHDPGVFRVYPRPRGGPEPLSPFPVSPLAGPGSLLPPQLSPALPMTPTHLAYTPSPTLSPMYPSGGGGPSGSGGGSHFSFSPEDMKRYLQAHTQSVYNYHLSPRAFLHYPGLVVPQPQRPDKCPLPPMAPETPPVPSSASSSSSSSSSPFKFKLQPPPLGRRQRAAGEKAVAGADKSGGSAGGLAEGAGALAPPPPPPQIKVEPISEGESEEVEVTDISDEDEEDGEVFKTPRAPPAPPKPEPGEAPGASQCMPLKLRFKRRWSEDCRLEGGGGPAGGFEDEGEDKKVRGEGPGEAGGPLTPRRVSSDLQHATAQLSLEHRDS
# In short: as §1
# ETV3L = molecular target: T9, ETV3L (Homo sapiens, UniProt Q6ZN32 1-361)
# T9 sequence: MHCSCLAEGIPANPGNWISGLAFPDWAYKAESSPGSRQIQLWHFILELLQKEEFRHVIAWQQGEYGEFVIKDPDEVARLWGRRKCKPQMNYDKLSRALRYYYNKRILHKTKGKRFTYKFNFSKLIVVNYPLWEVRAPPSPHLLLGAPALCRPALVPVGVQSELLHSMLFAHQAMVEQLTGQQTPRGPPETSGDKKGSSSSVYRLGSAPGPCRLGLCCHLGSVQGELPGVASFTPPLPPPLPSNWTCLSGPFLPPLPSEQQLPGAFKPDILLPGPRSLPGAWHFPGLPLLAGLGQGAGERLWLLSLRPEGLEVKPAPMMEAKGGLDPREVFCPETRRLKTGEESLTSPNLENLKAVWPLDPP
# In short: as §1
# ETS2 = molecular target: T10, ETS2 (Homo sapiens, UniProt P15036 1-469)
# T10 sequence: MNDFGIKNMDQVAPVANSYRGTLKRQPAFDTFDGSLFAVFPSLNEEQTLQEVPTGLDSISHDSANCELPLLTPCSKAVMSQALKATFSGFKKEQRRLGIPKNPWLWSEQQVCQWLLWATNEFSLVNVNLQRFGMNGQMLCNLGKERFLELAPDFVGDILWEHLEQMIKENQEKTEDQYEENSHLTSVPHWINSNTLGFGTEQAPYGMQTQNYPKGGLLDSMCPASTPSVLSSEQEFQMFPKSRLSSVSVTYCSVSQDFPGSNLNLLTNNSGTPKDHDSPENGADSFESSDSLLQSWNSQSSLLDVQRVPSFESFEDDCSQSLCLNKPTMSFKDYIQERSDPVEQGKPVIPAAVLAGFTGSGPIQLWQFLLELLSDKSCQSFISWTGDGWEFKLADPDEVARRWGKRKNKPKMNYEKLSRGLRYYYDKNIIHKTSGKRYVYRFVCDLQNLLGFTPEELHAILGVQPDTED
# In short: as §1
# SPDEF = molecular target: T11, SPDEF (Homo sapiens, UniProt O95238 1-335)
# T11 sequence: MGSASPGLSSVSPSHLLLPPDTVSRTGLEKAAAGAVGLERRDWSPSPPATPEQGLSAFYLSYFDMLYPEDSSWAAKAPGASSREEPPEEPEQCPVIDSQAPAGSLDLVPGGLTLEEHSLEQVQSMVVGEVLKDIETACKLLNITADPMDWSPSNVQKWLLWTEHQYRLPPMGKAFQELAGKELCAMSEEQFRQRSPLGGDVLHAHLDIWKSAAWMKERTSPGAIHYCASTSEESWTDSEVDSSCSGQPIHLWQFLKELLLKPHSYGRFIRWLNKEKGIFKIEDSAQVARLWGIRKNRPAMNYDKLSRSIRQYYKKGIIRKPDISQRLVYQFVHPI
# In short: as §1
# ETV7 = molecular target: T12, ETV7 (Homo sapiens, UniProt Q9Y603 1-341)
# T12 sequence: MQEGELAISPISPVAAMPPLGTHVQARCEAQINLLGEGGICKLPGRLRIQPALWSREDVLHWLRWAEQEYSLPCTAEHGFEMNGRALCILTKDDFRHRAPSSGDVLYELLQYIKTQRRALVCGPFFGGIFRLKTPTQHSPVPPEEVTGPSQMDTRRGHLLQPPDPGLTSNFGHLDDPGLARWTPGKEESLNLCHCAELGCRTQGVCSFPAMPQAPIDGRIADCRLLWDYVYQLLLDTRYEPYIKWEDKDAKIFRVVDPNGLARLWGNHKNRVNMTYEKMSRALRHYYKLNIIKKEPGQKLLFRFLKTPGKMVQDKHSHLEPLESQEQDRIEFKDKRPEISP
# In short: as §1
# ETV3 = molecular target: T13, ETV3 (Homo sapiens, UniProt P41162-2 1-143)
# T13 sequence: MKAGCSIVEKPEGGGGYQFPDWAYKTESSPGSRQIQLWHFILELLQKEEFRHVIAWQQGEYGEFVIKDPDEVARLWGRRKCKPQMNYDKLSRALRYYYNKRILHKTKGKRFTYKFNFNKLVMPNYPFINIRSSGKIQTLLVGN
# In short: as §1
# ETV6 = ETV6 (Homo sapiens, UniProt P41212 1-452)
# Sequence of ETV6 (P41212 whole entry): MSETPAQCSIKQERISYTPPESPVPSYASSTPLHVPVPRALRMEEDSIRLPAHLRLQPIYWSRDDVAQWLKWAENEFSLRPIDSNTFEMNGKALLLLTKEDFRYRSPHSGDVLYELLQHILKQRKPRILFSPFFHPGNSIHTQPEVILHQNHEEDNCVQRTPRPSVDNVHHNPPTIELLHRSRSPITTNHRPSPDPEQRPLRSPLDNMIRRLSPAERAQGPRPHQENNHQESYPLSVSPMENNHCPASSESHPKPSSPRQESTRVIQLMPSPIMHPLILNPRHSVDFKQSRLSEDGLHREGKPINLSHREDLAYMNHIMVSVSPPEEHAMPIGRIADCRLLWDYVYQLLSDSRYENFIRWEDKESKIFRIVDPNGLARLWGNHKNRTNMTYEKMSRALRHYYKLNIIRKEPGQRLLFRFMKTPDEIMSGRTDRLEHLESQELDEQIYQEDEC
# In short: as §1
sequence,measurement,setting,value
CCCGTC,binding signal,ELK1,"1.1 fold enrichment (6-mer frequency, TF over GST control)"
same,binding signal,GABPA,"1.01 fold enrichment (6-mer frequency, TF over GST control)"
same,binding signal,ERG,"1.1 fold enrichment (6-mer frequency, TF over GST control)"
same,binding signal,ELF1,"1.13 fold enrichment (6-mer frequency, TF over GST control)"
same,binding signal,EHF,"1.09 fold enrichment (6-mer frequency, TF over GST control)"
same,binding signal,SPIB,"1.05 fold enrichment (6-mer frequency, TF over GST control)"
same,binding signal,FEV,"1.09 fold enrichment (6-mer frequency, TF over GST control)"
same,binding signal,ETV5,"1.08 fold enrichment (6-mer frequency, TF over GST control)"
same,binding signal,ELF4,"1.07 fold enrichment (6-mer frequency, TF over GST control)"
same,binding signal,ETV2,"1.32 fold enrichment (6-mer frequency, TF over GST control)"
same,binding signal,ELF3,"1.03 fold enrichment (6-mer frequency, TF over GST control)"
same,binding signal,ETV1,"1.1 fold enrichment (6-mer frequency, TF over GST control)"
same,binding signal,ERF,"1.14 fold enrichment (6-mer frequency, TF over GST control)"
same,binding signal,ETV3L,"1 fold enrichment (6-mer frequency, TF over GST control)"
same,binding signal,ETS2,"1.04 fold enrichment (6-mer frequency, TF over GST control)"
same,binding signal,SPDEF,"1.12 fold enrichment (6-mer frequency, TF over GST control)"
same,binding signal,ETV7,"1.16 fold enrichment (6-mer frequency, TF over GST control)"
same,binding signal,ETV3,"1.03 fold enrichment (6-mer frequency, TF over GST control)"
same,binding signal,ETV6,"1.07 fold enrichment (6-mer frequency, TF over GST control)"
